# Compounds without any hit were thinned out: in the full panel of roughly 83,000, 20% have a hit.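 In brief: 96-well plates, 48 h treatment, single concentration, percent growth endpoint.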 Values without a mark were called inactive. Activity calls are given as the source filed them. The calls were made as follows: active = growth percent below 10; inactive = the rest.
# What was measured:
# Experiment in all cases: NCI-60 one-dose screen, 48 h (100 = growth as untreated, 0 = no growth, -100 = all killed)
# Conditions in all cases: 10 µM unless noted
# HCT-15 colon = system: HCT-15 colon
# HT29 colon = system: HT29 colon
# SNB-75 CNS = system: SNB-75 CNS
# SNB-19 CNS = system: SNB-19 CNS
# U251 CNS = system: U251 CNS
# PC-3 prostate = system: PC-3 prostate
# SK-MEL-5 melanoma = system: SK-MEL-5 melanoma
# UACC-62 melanoma = system: UACC-62 melanoma
# LOX IMVI melanoma = system: LOX IMVI melanoma
# SK-MEL-28 melanoma = system: SK-MEL-28 melanoma
# SK-MEL-2 melanoma = system: SK-MEL-2 melanoma
# EKVX NSCLC = system: EKVX NSCLC
# SN12C renal = system: SN12C renal
# UO-31 renal = system: UO-31 renal
# TK-10 renal = system: TK-10 renal
# ACHN renal = system: ACHN renal
# CAKI-1 renal = system: CAKI-1 renal
# A498 renal = system: A498 renal
# CCRF-CEM leukemia = system: CCRF-CEM leukemia
# MOLT-4 leukemia = system: MOLT-4 leukemia
SMILES,growth (HCT-15 colon),growth (HT29 colon),growth (SNB-75 CNS),growth (SNB-19 CNS),growth (U251 CNS),growth (PC-3 prostate),growth (SK-MEL-5 melanoma),growth (UACC-62 melanoma),growth (LOX IMVI melanoma),growth (SK-MEL-28 melanoma),growth (SK-MEL-2 melanoma),growth (EKVX NSCLC),growth (SN12C renal),growth (UO-31 renal),growth (TK-10 renal),growth (ACHN renal),growth (CAKI-1 renal),growth (A498 renal),growth (CCRF-CEM leukemia),growth (MOLT-4 leukemia)
Cc1nc2sc(C(=O)Nc3cccc(Cl)c3)c(N)c2cc1C(O)c1ccccc1 (stereo not given),14.2%,14.9%,46.9%,33.4%,10.2%,28.1%,11%,31.5%,45.3%,56%,49.9%,44.6%,24.4%,45.7%,62.4%,30.5%,46.4%,8.38% (active),17.1%,14.5%
N#C/C(=C\c1ccc(Br)cc1)c1cc2ccccc2[nH]1,94%,109%,104%,94.5%,95.1%,84.7%,97.4%,87.8%,95.3%,103%,114%,91%,97.6%,86.8%,119%,102%,92.7%,89.1%,-42.4% (active),84.5%
Fc1ccc(CNc2c3ccccc3nc3ccccc23)cc1,17.6%,16.1%,42.1%,32.4%,25.9%,26.9%,42.5%,50.2%,9.43% (active),68.2%,43.8%,35.6%,25.7%,13.5%,30.2%,12.5%,25.5%,-1.77% (active),26%,8.68% (active)
O=C(N=Nc1c(O)[nH]c2ccccc12)Nc1ccc(Cl)cc1,87.3%,93.5%,101%,89.3%,100%,89.8%,90.7%,75.7%,86.5%,91.5%,99.7%,86.5%,97.1%,69.2%,101%,80.5%,89.2%,77.6%,-8.91% (active),87.3%
O=C1Nc2ccccc2C2c3cccn3-c3ccccc3N12 (stereo not given),53.9%,31.7%,40%,88.9%,60.2%,66.9%,80%,57.6%,74.2%,94.1%,52%,81.8%,90.3%,70.4%,73.1%,94.8%,80.8%,73.9%,80.9%,77.5%
CC[C@@H](c1ccc2cc(OC)ccc2c1)C(C)(C)C(=O)F,104%,118%,106%,91.9%,98.8%,101%,106%,103%,91.4%,106%,94.8%,96.1%,105%,97%,126%,104%,76.8%,98.4%,114%,99.2%
CCN1C(=O)N(CC)C2C1NN=c1s/c(=C\c3cc4ccccc4[nH]3)c(=O)n12 (stereo not given),12%,5.58% (active),32.1%,45.1%,7.49% (active),13.2%,-5.91% (active),22.2%,17.4%,52.2%,23.1%,54.5%,11.2%,18.7%,59.6%,11.7%,7.63% (active),2.17% (active),-8.2% (active),11.1%
NC(=O)OCCn1cc(-c2nc(-c3c[nH]c4ncccc34)cs2)c2ccccc21,28%,8.34% (active),10.6%,42.2%,20%,33.2%,18.5%,32.9%,30.1%,61.7%,2.38% (active),42.1%,49.1%,34.1%,62.3%,38%,34.5%,-11.7% (active),21.7%,19.6%
CCOC(=O)c1c(C)c2c(n1C)CSc1cc(S(=O)(=O)c3ccccc3)c(=O)[nH]c1-2,24.7% [100 µM],0.904% [100 µM] (active),32.1% [100 µM],43.3% [100 µM],35.7% [100 µM],15.9% [100 µM],-6.57% [100 µM] (active),1.08% [100 µM] (active),31.9% [100 µM],41% [100 µM],30.7% [100 µM],14.7% [100 µM],24.8% [100 µM],22.7% [100 µM],24.8% [100 µM],25.9% [100 µM],26.3% [100 µM],44.9% [100 µM],29.2% [100 µM],41.5% [100 µM]
CCOC(=O)c1c(-c2ccc(Cl)cc2)c(C#N)c2c(C#N)c(N)nn2c1N,47.2%,49.7%,79.8%,74.7%,66.4%,59.3%,52.3%,46.4%,65.8%,62.6%,52.5%,60.1%,79.1%,66.4%,84.4%,72%,66%,29.3%,30.5%,25.6%
Cc1c2cnccc2c(C)c2c1c1cc(C3OCCCO3)ccc1n2C,1.16% (active),1.09% (active),-23% (active),-3.48% (active),-1.98% (active),2.08% (active),-95.8% (active),-43.6% (active),-23.6% (active),-29.6% (active),-67.5% (active),3.53% (active),-10.2% (active),-7.3% (active),-14.5% (active),-12.1% (active),8.13% (active),-56.6% (active),-6.77% (active),-4.85% (active)
COc1cc(/C=C/c2cc(/C=C/c3ccc(O)c(OC)c3)n(C(=O)Nc3ccc(F)cc3)n2)ccc1O,10.6%,-41.8% (active),26.9%,20.2%,13.4%,9.01% (active),-8.36% (active),2.01% (active),4% (active),16.7%,-27.1% (active),26.9%,17.9%,14%,38.1%,20.2%,-7.81% (active),31.5%,6.82% (active),-3.56% (active)
COc1cc2c3c(c1O)-c1ccccc1[C@@H]1OC(=O)N(CC2)[C@H]31,100%,106%,90.5%,104%,94.8%,70.7%,96.1%,90.1%,99.1%,118%,97.6%,104%,101%,88.5%,104%,106%,95.4%,92.9%,74.1%,96.8%
CCN(CC)c1ccc(/C=N/NC(=O)c2ccc(Nc3ccnc(C(F)(F)F)c3)cc2)c(O)c1,19.6%,0.587% (active),37.1%,15.5%,14%,19.6%,-50.6% (active),5.86% (active),-25.4% (active),47.4%,56.8%,11.2%,24.4%,4.15% (active),43.5%,7.21% (active),7.86% (active),44.3%,25.5%,103%
O=C1/C(=C/c2cccc([N+](=O)[O-])c2)COc2ccc(O)cc21,-9.57% (active),3.32% (active),79.4%,72.2%,2.17% (active),42.9%,89.1%,59.4%,-80.6% (active),82.7%,91.3%,95.8%,13.1%,22.4%,87%,6.88% (active),52.8%,102%,0.606% (active),18.2%

# Reference: PubChem BioAssay (NCI)
